Results on 16 molecules are retold here after ChEMBL document CHEMBL1961873, “Compounds: GSK PKIS; Assays: Nanosyn kinase panel” (2012).

Epidermal growth factor receptor (Homo sapiens), P00533 [L861Q], sequence (P00533 whole entry L861Q): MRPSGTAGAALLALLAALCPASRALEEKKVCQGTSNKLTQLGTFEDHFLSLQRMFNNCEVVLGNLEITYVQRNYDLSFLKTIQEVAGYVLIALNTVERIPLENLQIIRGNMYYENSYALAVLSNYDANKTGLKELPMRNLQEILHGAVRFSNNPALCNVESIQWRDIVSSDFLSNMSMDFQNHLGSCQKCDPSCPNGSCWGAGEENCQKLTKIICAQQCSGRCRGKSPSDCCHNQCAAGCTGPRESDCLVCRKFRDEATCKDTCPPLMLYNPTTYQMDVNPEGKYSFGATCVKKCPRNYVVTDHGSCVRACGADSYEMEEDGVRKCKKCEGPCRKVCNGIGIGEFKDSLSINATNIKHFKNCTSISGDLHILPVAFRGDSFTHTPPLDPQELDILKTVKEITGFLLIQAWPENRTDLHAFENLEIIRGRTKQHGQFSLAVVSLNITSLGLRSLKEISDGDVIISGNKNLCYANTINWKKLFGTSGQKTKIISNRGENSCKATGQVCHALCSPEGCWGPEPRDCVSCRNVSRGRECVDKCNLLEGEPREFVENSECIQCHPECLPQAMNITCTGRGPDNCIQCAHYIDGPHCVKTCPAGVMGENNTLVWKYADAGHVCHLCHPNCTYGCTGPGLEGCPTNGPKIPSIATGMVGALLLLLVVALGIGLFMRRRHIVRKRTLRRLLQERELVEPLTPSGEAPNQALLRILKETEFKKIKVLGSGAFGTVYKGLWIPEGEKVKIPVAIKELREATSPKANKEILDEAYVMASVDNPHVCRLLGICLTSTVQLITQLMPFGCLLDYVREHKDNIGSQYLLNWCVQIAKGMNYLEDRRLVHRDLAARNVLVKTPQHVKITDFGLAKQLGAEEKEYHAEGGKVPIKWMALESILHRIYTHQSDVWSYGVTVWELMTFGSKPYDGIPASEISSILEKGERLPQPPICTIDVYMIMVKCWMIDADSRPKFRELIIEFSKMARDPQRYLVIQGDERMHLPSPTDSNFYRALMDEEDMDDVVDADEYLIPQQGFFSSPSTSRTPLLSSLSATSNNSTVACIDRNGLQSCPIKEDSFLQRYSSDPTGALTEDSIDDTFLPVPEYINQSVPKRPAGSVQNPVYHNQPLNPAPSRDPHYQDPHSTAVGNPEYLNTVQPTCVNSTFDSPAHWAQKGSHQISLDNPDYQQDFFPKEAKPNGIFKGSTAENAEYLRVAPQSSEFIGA

The subject of the assay is Epidermal growth factor receptor (Homo sapiens), P00533 [L861Q]. As to conditions: at 0.1 µM.
The term inhibition denotes the change of the read-out against control, counted positive when it falls. Regarding `CNC(=O)c1cccc(C#Cc2cncnc2Nc2ccc(OCc3cccc(F)c3)c(Cl)c2)c1`, the inhibition was found to be 25.9%.
Take `Fc1ccc(-c2cc(-c3c[nH]nc3-c3ccccn3)ccn2)cc1`: the inhibition was 4%.
Under `CN1CCC(n2cnc(-c3ccc(F)cc3)c2-c2ccnc(Nc3ccccc3)n2)CC1` stands 9.58%.
The value for `CCn1c(-c2nonc2N)nc2c(C#CC(C)(C)O)ncc(OC3CCNCC3)c21` was -0.91%; that for `COc1cccc(-c2c[nH]c3c(N/N=C/c4ccncc4)ncnc23)c1` was 8.35%; that for `Cc1ccc2c(-c3ccnc(Nc4ccccc4)n3)c(-c3ccc(F)cc3)nn2n1` was 51.8%.
For `COC(=O)Nc1nc2ccc(Oc3ccc(NC(=O)Nc4cccc(Cl)c4)cc3)cc2[nH]1`, the inhibition was -0.21%.
For `COc1ccc(-c2cc(-c3c[nH]nc3-c3ccccn3)ccn2)cc1`, the inhibition is 4.61%.
Under `COc1cc(/C=N/Nc2ncnc3[nH]ncc23)ccc1O` stands 2.91%.
As for `[O-][S+]1CCN(Cc2ccc(-c3ccc4ncnc(Nc5ccc(OCc6cccc(F)c6)c(Cl)c5)c4c3)o2)CC1`, the inhibition came to 77.5%.
Take `CCNC(=O)O[C@H]1CN[C@H](C#Cc2cc3ncnc(Nc4ccc(OCc5cccc(F)c5)c(Cl)c4)c3s2)C1`: the inhibition stood at 37.6%.
With `CC1=C(C(=O)Nc2cc(Cl)c3[nH]ncc3c2)C(c2ccc(C(F)(F)F)cc2)CC(=O)N1` (stereo unspecified), the inhibition turned out to be 2.03%.
For `c1ccc(-c2nc3n(c2-c2ccc4c(c2)OCO4)CCC3)nc1`, the inhibition worked out at 0.86%.
In the case of `CCOc1ccc2c(-c3ccnc(Nc4cccc(C(F)(F)F)c4)n3)cnn2n1`, the inhibition came to 1.44%.
Consider `CCN1CCC(CC(=O)Nc2n[nH]c3nnc(-c4cccc(F)c4F)cc23)CC1`, for which the inhibition is 0.65%.
`COc1ccc2[nH]c3c4[nH]c5ccc(OC)cc5c4c4c(c3c2c1)C(=O)NC4=O`: the inhibition was 7.22%.
